# Measurements as given in paper PMC7862700, “An all-to-all approach to the identification of sequence-specific readers for epigenetic DNA modifications on cytosine”.
# Key:
# Test in all cases: DAPPL (digital affinity profiling via proximity ligation, sequencing); 10 mM Tris-HCl pH 7.5, 50 mM NaCl, 1 mM DTT, 4% glycerol, room temperature, 30 min; GST-TFs on glutathione beads, 16-mer random dsDNA library, 0.1% formaldehyde crosslink after washing; high values mean tight binding
# Conditions in all cases: protein: recombinant; tags: N-terminal GST; dsDNA, one strand shown
# FLI1 = target: T1, FLI1 (Homo sapiens, UniProt Q01543 1-452)
# T1 sequence: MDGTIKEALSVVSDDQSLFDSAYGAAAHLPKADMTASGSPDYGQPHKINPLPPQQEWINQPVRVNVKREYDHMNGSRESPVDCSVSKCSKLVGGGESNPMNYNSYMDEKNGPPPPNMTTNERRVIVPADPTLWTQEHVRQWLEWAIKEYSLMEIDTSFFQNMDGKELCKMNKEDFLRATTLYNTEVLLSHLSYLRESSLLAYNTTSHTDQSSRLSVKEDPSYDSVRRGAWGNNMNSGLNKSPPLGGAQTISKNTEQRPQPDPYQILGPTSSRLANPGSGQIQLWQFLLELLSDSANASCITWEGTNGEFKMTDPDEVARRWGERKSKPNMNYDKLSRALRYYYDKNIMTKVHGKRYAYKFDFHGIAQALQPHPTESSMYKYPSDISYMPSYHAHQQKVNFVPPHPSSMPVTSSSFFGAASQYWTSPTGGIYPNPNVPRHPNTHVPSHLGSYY
# In short: (§1)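 Human transcription factors carrying a GST fusion were produced in yeast, bound to glutathione beads, tagged with DNA barcodes and pooled together with a tag-only sample. Each pool was held with 200 nmole of a random double-stranded 16-mer DNA library in Tris/NaCl/DTT/glycerol buffer for 30 min at room temperature, then washed, crosslinked in 0.1% formaldehyde, proximity-ligated with BsaI/T4 ligase (1 h, 37 °C), PCR-amplified and sequenced on an Illumina NextSeq500. Binding signal is the read frequency of each hexamer for a given factor divided by its frequency in the tag-only sample.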
# ELK1 = target: T2, ELK1 (Homo sapiens, UniProt P19419 1-428)
# T2 sequence: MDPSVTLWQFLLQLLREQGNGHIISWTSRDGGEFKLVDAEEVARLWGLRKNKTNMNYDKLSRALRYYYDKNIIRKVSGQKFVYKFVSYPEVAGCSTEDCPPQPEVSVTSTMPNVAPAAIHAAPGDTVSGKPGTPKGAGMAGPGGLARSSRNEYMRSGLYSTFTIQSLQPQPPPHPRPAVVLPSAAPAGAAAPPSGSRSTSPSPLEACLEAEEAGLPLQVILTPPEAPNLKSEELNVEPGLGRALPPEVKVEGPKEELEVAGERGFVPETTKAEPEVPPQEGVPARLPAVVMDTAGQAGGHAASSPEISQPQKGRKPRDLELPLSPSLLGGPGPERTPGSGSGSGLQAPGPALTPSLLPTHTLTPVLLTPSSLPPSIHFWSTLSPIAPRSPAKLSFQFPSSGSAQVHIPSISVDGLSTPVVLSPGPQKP
# In short: as §1
# GABPA = target: T3, GABPA (Homo sapiens, UniProt Q06546 1-454)
# T3 sequence: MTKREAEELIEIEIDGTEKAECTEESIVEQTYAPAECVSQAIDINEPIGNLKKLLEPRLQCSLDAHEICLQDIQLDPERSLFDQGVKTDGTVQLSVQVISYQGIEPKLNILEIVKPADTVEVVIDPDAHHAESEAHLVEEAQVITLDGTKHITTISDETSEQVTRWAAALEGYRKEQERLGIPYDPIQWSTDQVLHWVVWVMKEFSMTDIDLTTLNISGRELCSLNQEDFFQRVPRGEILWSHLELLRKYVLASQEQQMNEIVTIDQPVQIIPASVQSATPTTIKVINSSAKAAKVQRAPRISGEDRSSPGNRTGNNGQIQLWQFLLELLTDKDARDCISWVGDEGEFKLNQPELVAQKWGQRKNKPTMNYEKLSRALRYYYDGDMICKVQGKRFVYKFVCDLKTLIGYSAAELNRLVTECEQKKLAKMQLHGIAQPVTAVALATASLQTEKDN
# In short: as §1
# ERG = target: T4, ERG (Homo sapiens, UniProt P11308 1-479)
# T4 sequence: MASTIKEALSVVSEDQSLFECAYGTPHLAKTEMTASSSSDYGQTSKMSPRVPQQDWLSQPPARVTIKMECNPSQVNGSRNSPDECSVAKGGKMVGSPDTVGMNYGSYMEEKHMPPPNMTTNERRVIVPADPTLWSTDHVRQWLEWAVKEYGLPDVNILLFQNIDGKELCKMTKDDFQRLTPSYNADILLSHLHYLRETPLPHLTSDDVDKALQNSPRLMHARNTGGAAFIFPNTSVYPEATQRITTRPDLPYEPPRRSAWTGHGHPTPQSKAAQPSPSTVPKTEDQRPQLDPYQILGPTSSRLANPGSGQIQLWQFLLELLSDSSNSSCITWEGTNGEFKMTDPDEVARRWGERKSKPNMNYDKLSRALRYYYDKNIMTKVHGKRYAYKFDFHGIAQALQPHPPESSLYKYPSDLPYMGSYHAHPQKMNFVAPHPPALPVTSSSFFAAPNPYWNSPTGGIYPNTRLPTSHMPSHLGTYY
# In short: as §1
# ELF1 = ELF1 (Homo sapiens, UniProt P32519 1-619)
# Sequence of ELF1 (P32519 whole entry): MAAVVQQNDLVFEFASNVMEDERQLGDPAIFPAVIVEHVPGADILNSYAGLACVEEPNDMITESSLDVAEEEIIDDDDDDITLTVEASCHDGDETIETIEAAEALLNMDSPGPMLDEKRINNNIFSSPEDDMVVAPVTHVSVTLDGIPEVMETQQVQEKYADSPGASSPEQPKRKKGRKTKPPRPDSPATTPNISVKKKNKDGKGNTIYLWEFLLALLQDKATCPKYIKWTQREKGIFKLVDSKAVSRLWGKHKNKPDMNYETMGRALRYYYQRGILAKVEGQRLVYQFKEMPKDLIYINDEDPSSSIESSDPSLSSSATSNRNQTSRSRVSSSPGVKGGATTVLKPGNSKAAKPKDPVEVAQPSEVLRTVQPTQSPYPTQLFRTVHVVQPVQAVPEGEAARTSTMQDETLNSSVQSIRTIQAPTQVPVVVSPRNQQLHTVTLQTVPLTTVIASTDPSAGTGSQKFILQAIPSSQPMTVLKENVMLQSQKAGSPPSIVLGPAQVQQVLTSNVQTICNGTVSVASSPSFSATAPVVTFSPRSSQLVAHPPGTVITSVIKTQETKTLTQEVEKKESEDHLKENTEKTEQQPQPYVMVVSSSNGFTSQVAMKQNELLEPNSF
# In short: as §1
# EHF = target: T5, EHF (Homo sapiens, UniProt Q9NZC4 1-300)
# T5 sequence: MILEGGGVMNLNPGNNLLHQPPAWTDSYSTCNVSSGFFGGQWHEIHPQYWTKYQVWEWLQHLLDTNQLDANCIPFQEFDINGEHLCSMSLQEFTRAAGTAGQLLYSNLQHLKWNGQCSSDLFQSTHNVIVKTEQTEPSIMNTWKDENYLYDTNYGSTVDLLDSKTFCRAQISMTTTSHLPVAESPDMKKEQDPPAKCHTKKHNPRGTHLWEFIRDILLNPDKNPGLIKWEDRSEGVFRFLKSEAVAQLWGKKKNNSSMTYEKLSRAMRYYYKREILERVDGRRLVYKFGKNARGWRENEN
# In short: as §1
# SPI1 = SPI1 (Homo sapiens, UniProt P17947 1-270)
# In short: as §1
# ELK3 = target: T6, ELK3 (Homo sapiens, UniProt P41970 1-407)
# T6 sequence: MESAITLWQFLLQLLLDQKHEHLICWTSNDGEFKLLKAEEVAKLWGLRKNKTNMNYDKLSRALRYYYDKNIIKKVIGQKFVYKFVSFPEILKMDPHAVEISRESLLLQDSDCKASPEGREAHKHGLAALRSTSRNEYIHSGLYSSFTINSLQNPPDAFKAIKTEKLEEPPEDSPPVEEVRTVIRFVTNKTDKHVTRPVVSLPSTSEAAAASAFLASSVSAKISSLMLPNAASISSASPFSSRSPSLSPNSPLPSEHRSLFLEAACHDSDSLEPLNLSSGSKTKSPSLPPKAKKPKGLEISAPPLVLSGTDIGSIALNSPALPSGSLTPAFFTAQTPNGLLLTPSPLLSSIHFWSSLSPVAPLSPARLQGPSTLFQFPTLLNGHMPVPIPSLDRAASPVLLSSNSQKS
# In short: as §1
# FEV = target: T7, FEV (Homo sapiens, UniProt Q99581 1-238)
# T7 sequence: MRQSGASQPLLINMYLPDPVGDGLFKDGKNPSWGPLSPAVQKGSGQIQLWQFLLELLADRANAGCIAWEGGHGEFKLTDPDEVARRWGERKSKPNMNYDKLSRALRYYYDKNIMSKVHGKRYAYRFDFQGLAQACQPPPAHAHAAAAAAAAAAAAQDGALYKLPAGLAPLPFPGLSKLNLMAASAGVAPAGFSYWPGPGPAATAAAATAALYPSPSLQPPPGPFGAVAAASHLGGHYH
# In short: as §1
# ETV5 = ETV5 (Homo sapiens, UniProt P41161 1-510)
# Sequence of ETV5 (P41161 whole entry): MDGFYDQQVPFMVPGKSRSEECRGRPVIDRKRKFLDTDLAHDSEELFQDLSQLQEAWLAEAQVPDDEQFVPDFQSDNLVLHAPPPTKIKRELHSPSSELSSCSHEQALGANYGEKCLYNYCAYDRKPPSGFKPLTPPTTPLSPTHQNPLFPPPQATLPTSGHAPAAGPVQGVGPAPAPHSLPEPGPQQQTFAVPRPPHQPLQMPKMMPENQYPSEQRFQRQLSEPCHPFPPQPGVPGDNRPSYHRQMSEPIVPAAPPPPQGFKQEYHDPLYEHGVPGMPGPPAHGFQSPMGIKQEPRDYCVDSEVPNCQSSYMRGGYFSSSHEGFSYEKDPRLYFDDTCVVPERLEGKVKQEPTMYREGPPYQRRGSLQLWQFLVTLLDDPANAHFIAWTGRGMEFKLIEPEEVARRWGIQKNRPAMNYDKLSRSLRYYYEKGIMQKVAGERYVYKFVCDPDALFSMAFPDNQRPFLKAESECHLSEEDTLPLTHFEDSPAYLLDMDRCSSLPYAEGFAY
# In short: as §1
# SPIC = target: T8, SPIC (Homo sapiens, UniProt Q8N5J4 1-248)
# T8 sequence: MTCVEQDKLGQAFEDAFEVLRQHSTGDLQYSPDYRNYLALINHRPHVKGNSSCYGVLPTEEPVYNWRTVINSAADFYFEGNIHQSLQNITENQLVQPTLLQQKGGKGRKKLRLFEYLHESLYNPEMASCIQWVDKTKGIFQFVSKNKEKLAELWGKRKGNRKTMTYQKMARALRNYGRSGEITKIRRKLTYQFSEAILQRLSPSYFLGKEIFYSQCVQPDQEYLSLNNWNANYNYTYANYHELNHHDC
# In short: as §1
# ELF4 = ELF4 (Homo sapiens, UniProt Q99607 1-663)
# Sequence of ELF4 (Q99607 whole entry): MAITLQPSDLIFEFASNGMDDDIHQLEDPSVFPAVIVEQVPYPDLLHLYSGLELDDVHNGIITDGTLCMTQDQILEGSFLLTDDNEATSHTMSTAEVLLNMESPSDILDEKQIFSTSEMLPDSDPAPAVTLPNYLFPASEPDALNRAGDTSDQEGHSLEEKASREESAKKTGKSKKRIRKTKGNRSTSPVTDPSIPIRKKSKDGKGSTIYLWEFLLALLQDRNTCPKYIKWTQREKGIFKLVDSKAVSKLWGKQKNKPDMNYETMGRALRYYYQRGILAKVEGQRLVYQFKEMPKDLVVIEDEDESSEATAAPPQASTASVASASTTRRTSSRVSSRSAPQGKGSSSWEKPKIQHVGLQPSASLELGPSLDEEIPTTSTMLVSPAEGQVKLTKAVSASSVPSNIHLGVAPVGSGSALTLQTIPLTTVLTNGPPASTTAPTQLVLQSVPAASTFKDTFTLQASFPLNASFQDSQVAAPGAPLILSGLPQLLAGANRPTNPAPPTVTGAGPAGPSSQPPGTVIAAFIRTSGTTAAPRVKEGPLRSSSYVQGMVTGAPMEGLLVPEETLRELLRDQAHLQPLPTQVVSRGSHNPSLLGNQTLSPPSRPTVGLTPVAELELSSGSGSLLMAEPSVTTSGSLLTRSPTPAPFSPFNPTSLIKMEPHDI
# In short: as §1
# ETV1 = ETV1 (Homo sapiens, UniProt P50549 1-477)
# Sequence of ETV1 (P50549 whole entry): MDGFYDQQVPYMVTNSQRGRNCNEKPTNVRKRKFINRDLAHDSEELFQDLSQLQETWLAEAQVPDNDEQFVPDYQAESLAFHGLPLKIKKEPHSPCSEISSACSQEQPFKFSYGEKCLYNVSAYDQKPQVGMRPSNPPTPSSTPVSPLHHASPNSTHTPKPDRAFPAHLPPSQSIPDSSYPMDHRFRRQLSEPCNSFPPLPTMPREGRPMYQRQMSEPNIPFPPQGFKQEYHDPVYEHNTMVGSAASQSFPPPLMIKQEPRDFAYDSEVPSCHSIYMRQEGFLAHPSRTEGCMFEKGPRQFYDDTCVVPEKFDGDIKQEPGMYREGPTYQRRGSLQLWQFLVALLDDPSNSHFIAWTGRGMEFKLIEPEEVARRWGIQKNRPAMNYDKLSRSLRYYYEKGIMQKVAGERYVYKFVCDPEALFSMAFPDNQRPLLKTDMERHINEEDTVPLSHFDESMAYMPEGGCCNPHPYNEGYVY
# In short: as §1
# ERF = target: T9, ERF (Homo sapiens, UniProt P50548 1-548)
# T9 sequence: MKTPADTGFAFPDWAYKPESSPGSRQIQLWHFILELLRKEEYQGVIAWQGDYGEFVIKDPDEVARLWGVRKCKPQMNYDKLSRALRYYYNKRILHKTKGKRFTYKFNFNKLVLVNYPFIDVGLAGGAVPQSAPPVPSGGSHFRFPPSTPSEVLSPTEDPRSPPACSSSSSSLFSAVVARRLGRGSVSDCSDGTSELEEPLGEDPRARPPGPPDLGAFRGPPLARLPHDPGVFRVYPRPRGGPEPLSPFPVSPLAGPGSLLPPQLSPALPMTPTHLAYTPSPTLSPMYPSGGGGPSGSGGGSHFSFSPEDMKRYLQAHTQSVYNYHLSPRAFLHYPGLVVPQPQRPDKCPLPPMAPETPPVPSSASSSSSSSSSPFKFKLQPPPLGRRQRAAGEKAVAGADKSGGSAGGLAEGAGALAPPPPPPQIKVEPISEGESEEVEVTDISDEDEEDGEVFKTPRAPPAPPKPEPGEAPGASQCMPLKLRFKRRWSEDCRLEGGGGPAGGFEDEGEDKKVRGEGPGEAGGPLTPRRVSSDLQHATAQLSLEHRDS
# In short: as §1
# ETV3L = target: T10, ETV3L (Homo sapiens, UniProt Q6ZN32 1-361)
# T10 sequence: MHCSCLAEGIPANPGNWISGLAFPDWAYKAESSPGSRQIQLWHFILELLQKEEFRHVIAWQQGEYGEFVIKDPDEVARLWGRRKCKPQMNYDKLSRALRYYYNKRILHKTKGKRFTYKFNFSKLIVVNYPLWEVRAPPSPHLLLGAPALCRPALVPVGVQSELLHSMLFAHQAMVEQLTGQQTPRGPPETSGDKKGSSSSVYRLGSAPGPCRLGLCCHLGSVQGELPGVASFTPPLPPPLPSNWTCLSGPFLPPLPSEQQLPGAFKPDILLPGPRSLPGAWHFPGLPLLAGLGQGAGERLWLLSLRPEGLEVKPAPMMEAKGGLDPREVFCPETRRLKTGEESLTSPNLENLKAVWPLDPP
# In short: as §1
# ETS2 = target: T11, ETS2 (Homo sapiens, UniProt P15036 1-469)
# T11 sequence: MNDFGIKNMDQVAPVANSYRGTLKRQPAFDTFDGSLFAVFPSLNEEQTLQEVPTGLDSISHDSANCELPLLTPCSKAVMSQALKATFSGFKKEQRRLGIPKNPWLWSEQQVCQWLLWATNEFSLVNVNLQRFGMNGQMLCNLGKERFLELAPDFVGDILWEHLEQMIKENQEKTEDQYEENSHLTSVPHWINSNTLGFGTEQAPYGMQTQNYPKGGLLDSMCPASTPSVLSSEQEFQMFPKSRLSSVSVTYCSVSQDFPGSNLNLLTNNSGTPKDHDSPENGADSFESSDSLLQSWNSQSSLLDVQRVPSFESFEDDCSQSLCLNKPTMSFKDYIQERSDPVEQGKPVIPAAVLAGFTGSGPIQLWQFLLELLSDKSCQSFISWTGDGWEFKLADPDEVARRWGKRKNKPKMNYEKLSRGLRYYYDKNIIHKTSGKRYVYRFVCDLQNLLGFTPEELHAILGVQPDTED
# In short: as §1
# SPDEF = target: T12, SPDEF (Homo sapiens, UniProt O95238 1-335)
# T12 sequence: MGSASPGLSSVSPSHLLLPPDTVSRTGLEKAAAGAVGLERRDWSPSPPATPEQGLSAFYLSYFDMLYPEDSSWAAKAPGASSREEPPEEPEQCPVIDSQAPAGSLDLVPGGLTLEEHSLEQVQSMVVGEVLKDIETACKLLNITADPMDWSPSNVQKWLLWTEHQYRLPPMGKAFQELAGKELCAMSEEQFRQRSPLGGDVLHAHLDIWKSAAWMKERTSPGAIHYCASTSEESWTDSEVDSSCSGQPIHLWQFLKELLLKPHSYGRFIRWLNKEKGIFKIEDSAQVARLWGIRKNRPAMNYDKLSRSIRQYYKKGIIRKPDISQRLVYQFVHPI
# In short: as §1
# ETV6 = ETV6 (Homo sapiens, UniProt P41212 1-452)
# Sequence of ETV6 (P41212 whole entry): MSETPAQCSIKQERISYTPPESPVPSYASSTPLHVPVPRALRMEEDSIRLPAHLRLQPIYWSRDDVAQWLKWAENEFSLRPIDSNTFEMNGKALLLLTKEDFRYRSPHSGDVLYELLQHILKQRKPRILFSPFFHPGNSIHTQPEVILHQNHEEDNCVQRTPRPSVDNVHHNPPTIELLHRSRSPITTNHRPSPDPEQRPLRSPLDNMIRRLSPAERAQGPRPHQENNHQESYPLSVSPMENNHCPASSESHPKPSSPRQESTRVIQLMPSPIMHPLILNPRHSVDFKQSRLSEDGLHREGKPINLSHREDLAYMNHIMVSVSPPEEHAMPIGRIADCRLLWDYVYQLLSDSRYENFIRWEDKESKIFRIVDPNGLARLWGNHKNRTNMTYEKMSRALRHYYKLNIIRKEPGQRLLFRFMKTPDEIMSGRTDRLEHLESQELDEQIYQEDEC
# In short: as §1
sequence,measurement,setting,value
CATACG,binding signal,FLI1,"1.05 fold enrichment (6-mer frequency, TF over GST control)"
same,binding signal,ELK1,"1.01 fold enrichment (6-mer frequency, TF over GST control)"
same,binding signal,GABPA,"1.03 fold enrichment (6-mer frequency, TF over GST control)"
same,binding signal,ERG,"1.06 fold enrichment (6-mer frequency, TF over GST control)"
same,binding signal,ELF1,"1.08 fold enrichment (6-mer frequency, TF over GST control)"
same,binding signal,EHF,"1.07 fold enrichment (6-mer frequency, TF over GST control)"
same,binding signal,SPI1,"1.06 fold enrichment (6-mer frequency, TF over GST control)"
same,binding signal,ELK3,"1.12 fold enrichment (6-mer frequency, TF over GST control)"
same,binding signal,FEV,"1.05 fold enrichment (6-mer frequency, TF over GST control)"
same,binding signal,ETV5,"1.08 fold enrichment (6-mer frequency, TF over GST control)"
same,binding signal,SPIC,"1.04 fold enrichment (6-mer frequency, TF over GST control)"
same,binding signal,ELF4,"1.03 fold enrichment (6-mer frequency, TF over GST control)"
same,binding signal,ETV1,"1.06 fold enrichment (6-mer frequency, TF over GST control)"
same,binding signal,ERF,"1.13 fold enrichment (6-mer frequency, TF over GST control)"
same,binding signal,ETV3L,"1.12 fold enrichment (6-mer frequency, TF over GST control)"
same,binding signal,ETS2,"1.01 fold enrichment (6-mer frequency, TF over GST control)"
same,binding signal,SPDEF,"1.1 fold enrichment (6-mer frequency, TF over GST control)"
same,binding signal,ETV6,"1.01 fold enrichment (6-mer frequency, TF over GST control)"
